Common to all, as to experiment: NCI-60 one-dose screen, 48 h (100 = growth as untreated, 0 = no growth, -100 = all killed)
Holding throughout (details): 10 µM unless noted

For assay [1], the system named is HCT-15 colon.
The test system of assay [2] is HT29 colon.
In assay [3] the test system is SNB-75 CNS.
For assay [4], the system named is SNB-19 CNS.
Assay [5] deals with U251 CNS.
For assay [6], the system named is PC-3 prostate.
The test system of assay [7] is SK-MEL-5 melanoma.
The subject of assay [8] is LOX IMVI melanoma.
In assay [9] the test system is SK-MEL-28 melanoma.
The subject of assay [10] is SK-MEL-2 melanoma.
For assay [11], the system named is EKVX NSCLC.
In assay [12] the test system is UO-31 renal.
Assay [13] deals with TK-10 renal.
In assay [14] the test system is ACHN renal.
Assay [15] has as its system CAKI-1 renal.
Assay [16] deals with A498 renal.
Assay [17] deals with CCRF-CEM leukemia.
Assay [18] deals with MOLT-4 leukemia.
Assay [19] deals with SN12C renal.
Assay [20] concerns UACC-62 melanoma.

This is part of a sample that, as a whole, favours compounds with a hit. Of some 83,000 tested, about 20% had one in any assay.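 Treatment: one concentration, 48 hours, 96-well format. Scoring: percent growth, with anything below 10 considered active.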 A number with no mark means an inactive call. The source made the active and inactive calls.

As for `Cc1cc(N2CCN(CC(=O)Nc3ccc4c(ccn4Cc4ccccc4)c3)CC2)nc(N2CCOCC2)n1`, the growth is 65.1% in assay [1]; 67.3% in assay [2]; 88.7% in [3]; 84.3% in assay [4]; 70.8% in assay [5]; 57% in [6]. For the same compound, the growth in assay [7] was 83.1%; in assay [8], 88.2%; in [9], 91.4%; in assay [10], 93%; in assay [11], 74.8%; in assay [12] it was 49%. For the same compound, the growth is 88.2% in assay [13]; 100% in [14]; 88% in assay [15]; 22.9% in assay [16]; 5.84% (active) in assay [17]; 77.8% in assay [18].

Consider `COc1ccc(C/C(C)=C(\c2ccc(O)cc2)c2ccc(OCCN3CCCCC3)cc2)cc1`, for which the growth in assay [1] is 72.7%; in assay [2] it was 22.5%; in assay [3], 77%; in assay [4], 97.1%; in assay [5], 72.6%; in assay [6], 67.4%. The growth in [7] is 86.1%; in assay [8], 84.4%; in assay [9], 90.3%; in assay [10], 114%; in [11], 90.1%; in assay [19], 89.9%. In addition, the growth is 56.6% in assay [12]; 85.2% in [13]; 93.1% in assay [14]; 104% in assay [15]; 110% in [16]; 54.4% in assay [17]. Besides, the growth in assay [18] was 38.4%.

As for `COC(=O)c1c2c(c(C)[n+]([O-])c1C)C(=O)C(NCc1ccccc1)=CC2=O`, the growth in [1] was 5.71% (active); in assay [2] it was 12.7%; in assay [3] it was 125%; in assay [5], 1.71% (active); in [6], 8.92% (active); in assay [7], -84.9% (active). Moreover, the growth in assay [20] was -16.6% (active); in assay [8], 8.65% (active); in assay [9] it was 61.3%; in assay [10], 23.6%; in [11] it was 34%; in assay [19], 2.86% (active). The growth is 42.1% in assay [12]; 113% in assay [13]; 35.4% in [14]; 22.3% in assay [15]; 98.6% in assay [16]; 21.9% in [17]. In [18], the growth was 16.4%.

Turning to `CCOC(=O)c1c(C)nc2ccccc2c1/C=C/c1ccc(F)cc1`, the growth in assay [1] is 68.1%; in assay [2], 75.5%; in [3], 86.5%; in [4], 76.9%; in assay [5], 75.5%; in [6] it was 67.3%. Also, the growth is 16.7% in [7]; 74.1% in assay [8]; 101% in [9]; 75.2% in [10]; 60.3% in assay [11]; 77.1% in assay [19]. The growth in [12] was 62.8%; in [13] it was 82.3%; in [14] it was 75.5%; in assay [15] it was 67.7%; in [17], 67.8%; in [18] it was 42.8%.

For `C=C[C@@]1(C)CC(=O)[C@@H](C(C)(C)c2cn(C)c3ccc(Br)cc23)C[C@@H]1O[Si](C)(C)C(C)(C)C`, the growth was 102% in [1]; 103% in [2]; 102% in assay [3]; 97.4% in assay [5]; 84.1% in assay [6]; 104% in [7]. Moreover, the growth in [20] was 93.7%; in [8], 90.4%; in [9], 100%; in assay [10], 97.8%; in [11], 99.3%; in assay [19], 97.6%. For the same compound, the growth in assay [12] was 94%; in assay [13], 98.1%; in assay [14] it was 111%; in assay [15], 90.2%; in assay [16], 106%; in [17], 89.5%. Moreover, the growth in assay [18] is 94.7%.

Consider `COc1cc(OC)c2c(=O)c3c(CC=C(C)C)cc(OC)c(O)c3oc2c1`, for which the growth in [1] was 59.8%; in assay [2], 95.4%; in [3] it was 60%; in assay [5], 85.1%; in assay [6] it was 99.2%; in assay [7] it was 76.4%. Moreover, the growth in assay [20] was 75.2%; in assay [8], 82%; in assay [9] it was 88.4%; in [10], 91.4%; in [11], 89.6%; in [19], 96%. The growth was 72% in [12]; 82.9% in assay [13]; 79.7% in assay [14]; 75.3% in assay [15]; 67.7% in [16]; 76.9% in assay [17]. In addition, the growth in [18] was 66.4%.

Regarding `Cc1[nH]c(C(=O)Nc2ccccc2OC2CCN(CCN3CCOCC3)CC2)c(Cl)c1Cl`, the growth in [1] is 83.6%; in assay [2], 73.7%; in assay [3] it was 76.1%; in assay [5], 93.3%; in assay [6], 78.3%; in assay [7], 87.9%. For the same compound, the growth in assay [20] was 108%; in [8], 86.3%; in assay [9] it was 104%; in assay [10], 101%; in assay [11], 86%; in assay [19] it was 97.7%. Also, the growth in assay [12] was 51.9%; in assay [13], 69.7%; in assay [14] it was 94.7%; in [15], 84%; in assay [16] it was 71.6%; in assay [17], 89.4%. Also, in assay [18], the growth is 72.6%.

Regarding `COc1ccc(Cl)cc1Nc1nc(C(F)(F)F)ccc1C(=O)N/N=C/c1ccc([N+](=O)[O-])cc1`, the growth in assay [1] was 3.38% (active); in [2], 2.62% (active); in assay [3], 29.5%; in assay [5] it was -27% (active); in [6], -5.64% (active); in assay [7] it was -17.7% (active). In addition, the growth is 17.3% in assay [20]; -32.8% (active) in assay [8]; 22.8% in assay [9]; -8.38% (active) in assay [10]; 0.805% (active) in [11]; 5.05% (active) in [19]. The growth is -1.49% (active) in [12]; 10.5% in assay [13]; -9.86% (active) in assay [14]; 4.56% (active) in assay [15]; 3.24% (active) in assay [16]; 9.15% (active) in assay [17]. Besides, the growth in assay [18] was 2.93% (active).

(Values after PubChem BioAssay (NCI).)
